The whole screen tested about 220,000 compounds, of which about 1,100 (0.5%) were called active.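 Rule for the calls: active = inhibition above about 30% (limit read from the data); inactive = the rest.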 Only a selection was taken, and actives are over-represented in it overall.

As a reminder, the inhibition is the relative decrease from the control value, in per cent.

This assay deals with Neutrophil cytosol factor 1 (Homo sapiens) (UniProt P14598). Description: blockers of p47phox binding to p22phox – biochemical, uHTS, NADPH oxidase regulatory subunit, primary screen (AID 1274).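 Note: 0% = p47phox with labelled peptide and 100% = labelled peptide alone.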 The note with it: p47phox/p22phox peptide binding, fluorescence polarization, 2 h; at 24.7 µM; stronger effect = higher value.
Sequence of Neutrophil cytosol factor 1 (Homo sapiens) (P14598 whole entry, looked up): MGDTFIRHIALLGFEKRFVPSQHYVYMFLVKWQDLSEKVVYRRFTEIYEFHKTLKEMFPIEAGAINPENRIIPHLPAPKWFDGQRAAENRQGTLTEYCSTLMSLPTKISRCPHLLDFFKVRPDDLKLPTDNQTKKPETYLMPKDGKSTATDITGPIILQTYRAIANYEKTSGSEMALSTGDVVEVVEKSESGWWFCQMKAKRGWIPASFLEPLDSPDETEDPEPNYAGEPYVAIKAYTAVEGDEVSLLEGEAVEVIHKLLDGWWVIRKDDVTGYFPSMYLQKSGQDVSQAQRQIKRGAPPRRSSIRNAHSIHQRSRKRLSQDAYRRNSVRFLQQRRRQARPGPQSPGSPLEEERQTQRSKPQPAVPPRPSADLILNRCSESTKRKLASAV
With `NC(N)=N/N=C/c1ccc(OCc2ccc(Cl)cc2Cl)cc1`, the inhibition was 103% (active).
`Cc1nc2c(-c3ccc(F)cc3)c(C)nn2c(C)c1CCC(=O)N1CCN(c2ccccn2)CC1`: the inhibition was -1.7% (inactive).
As for `Cc1ccc(C)c(-n2ccnc2SCC(N)=O)c1`, the figure is -6.63% (inactive).
In the case of `CCOC(=O)C1(S(=O)(=O)c2ccccc2)CCN(Cc2ccccc2)CC1`, the inhibition was -0.94% (inactive).
As for `CC(C)=CCCC1(C)C=Cc2c(ccc3c2[nH]c2cc(O)c(C)cc23)O1` (centres undefined), the figure is -11.9% (inactive).
As for `COc1ccccc1C1/C(=C(/O)c2ccc(OC(C)C)cc2)C(=O)C(=O)N1c1cc(C)on1` (centres undefined), the figure is 54.4% (active); as for `CC(C)Oc1ccc(C(=O)Nc2cc(=O)n(C)c(=O)n2C)cc1`, -14% (inactive); as for `CC1CCC(NC(=O)c2ccc(N3CCCC3=O)cc2)CC1` (centres undefined), -4.19% (inactive).
For `CC(C)OCCCNc1nc2c(c(=O)n(Cc3ccccc3F)c(=O)n2C)n1C`, the inhibition is -4.4% (inactive).
As for `S=c1[nH]nc(NCCc2ccccc2)s1`, the figure is 35.4% (active); as for `Cc1ccc(Nc2nc(Cl)c(C=O)s2)cc1`, -45% (inactive).
Regarding `CCNC(=S)N1CCC(c2nc3cc(C)c(C)cc3[nH]2)CC1`, the inhibition is -2.83% (inactive).
With `COCCOC(=O)C1=C(C)Nc2nc(C)nn2C1c1ccccc1` (centres undefined), the inhibition was -2.35% (inactive).
For the molecule `O=C1NC[C@@H](Cc2ccc(O)cc2)N(CCc2cccc(F)c2)C1=O`, the inhibition was -6.81% (inactive).
As to `O=C1CC(c2ccccc2)=NN1c1ccc([N+](=O)[O-])cc1`, the inhibition is -0.56% (inactive).
`COc1ccc(COCC(O)CN2CCC(C(N)=O)CC2)cc1` (centres undefined): the inhibition was -6.99% (inactive).
As for `Oc1ccc(N=Cc2c(O)ccc3ccccc23)cc1`, the figure is -7.4% (inactive).
Turning to `CN(C)C(CNC(=O)Cc1ccc([N+](=O)[O-])cc1)c1ccccc1` (centres undefined), the inhibition is -9.03% (inactive).
On to `C=CCN1CC(C)/C(=N\O)CC1C` (centres undefined), for which the inhibition is -0.6% (inactive).
In the case of `CCOC(=O)c1sc(=S)n(-c2cccc(OC)c2)c1N`, the inhibition was -12.7% (inactive).
As for `Cc1nc(C)c(-c2csc(NCCc3ccccc3)n2)s1`, the figure is -1.49% (inactive); as for `C[C@@H]1CC[C@]2(O[C@@H](CCO)C[C@H](O)[C@H]2O)O1`, 5.45% (inactive); as for `Cc1ccnc(-n2sc3ccccc3c2=O)n1`, 35% (active).
The value for `C=CCOc1c(Br)cc(/C=N\n2nnnc2N)cc1OC` was 2.05% (inactive); that for `CCOC(=O)C1CCN(c2ncnc3c2c(-c2ccccc2)cn3-c2ccc(C)cc2)CC1` was -0.04% (inactive); that for `CC1=NN(C(=O)c2ccccc2Br)C(O)(c2cccnc2)C1` (centres undefined) was 1.24% (inactive).
The value for `Cc1cccc(NC(=O)CSc2nnc(CCNC(=O)OC(C)(C)C)o2)c1C` was -4.83% (inactive).
With `COc1ccccc1C1/C(=C(/O)c2ccc(C)cc2)C(=O)C(=O)N1Cc1ccco1` (centres undefined), the inhibition is -0.55% (inactive).
Turning to `CCOc1ccc(C(=O)NCCCN2CCCC2=O)cc1`, the inhibition is -1.06% (inactive).
Consider `CCOC(=O)Cn1c(=O)oc2cc(S(=O)(=O)NCC3CCCO3)ccc21` (centres undefined), for which the inhibition is -8.76% (inactive).
Regarding `O=C(Nc1ccccc1)O/N=C1/CCCc2occc21`, the inhibition is -10.7% (inactive).
`COc1ccc(C2(CNC(=O)Cc3ccc(OC)c(OC)c3)CCCC2)cc1`: the inhibition was 10.1% (inactive).
As for `O=C(O)C1=C[C@H](c2cccs2)C[C@H](OCCCCO)O1`, the figure is -14.3% (inactive); as for `CCc1ccc[n+](-c2nc([O-])sc2C=O)c1`, -6.22% (inactive).
The value for `CCN(CC)CC(=O)c1c[nH]c2ccc(OC)cc12` was 68.2% (active).
As for `O=C(CN1C(=O)/C(=C\c2ccc(C(F)(F)F)cc2)Sc2ccccc21)NCc1ccco1`, the figure is -2.69% (inactive); as for `COc1ccc(-c2csc(-c3cccs3)n2)cc1OC`, -15.5% (inactive).
Regarding `C/C=C(\C)C(=O)N1CC2(CC(c3cccc(NC(=O)CCCCC)c3)=NO2)C[C@@H]1C(N)=O` (some centres undefined), the inhibition is -4.05% (inactive).
The value for `Oc1ccc(CNc2ccccc2O)cc1` was 72.8% (active).
For `O=C(Nc1ccc2c(c1)OCCO2)c1cnccn1`, the inhibition was 161% (active).
As for `O=[N+]([O-])c1ccccc1NCc1ccc(Cl)cc1`, the figure is 10.1% (inactive); as for `CC(C)(C)NC(=O)/C(=C/c1cccnc1)NC(=O)c1ccco1`, -7.92% (inactive).
As for `O=C(NCCCN1CCCCCC1)c1ccc(N2CCCC2=O)cc1`, the figure is 31.1% (active); as for `CCOC(=O)Cn1nnnc1C`, 6.81% (inactive); as for `Nc1nnn(CC(=O)N/N=C/c2ccc(O)cc2)n1`, -6.45% (inactive).
As for `CCc1cc(Br)ccc1NC(=O)C1CCCO1` (centres undefined), the figure is -3.52% (inactive); as for `O=C(Nc1ccc(Br)cn1)C1CCN(S(=O)(=O)c2cccs2)CC1`, -5.24% (inactive).
Consider `CC1=NN(C(=O)c2ccc(Br)cc2)C(O)(c2ccccc2)C1` (centres undefined), for which the inhibition was 40.2% (active).
The value for `CCOc1ccc(-n2c(O)c(/C=N/Nc3nc(C)cc(C)n3)c3ccccc3c2=O)cc1` was -10.2% (inactive); that for `CC1(C)CC(=O)C=C(N2CCCC2)C1` was -17.5% (inactive); that for `Cc1nnc(NC(=O)CSc2nccn2-c2cccc(C)c2C)s1` was -2.14% (inactive).
The value for `Cc1cc(C)c2nc3nc(C)cc(C)c3c(N)c2c1` was 35.3% (active); that for `Cc1c(C(=O)OC(C)C)sc(NC(=O)c2cccnc2)c1C#N` was -54.3% (inactive).
Consider `OC(CNCC1CCCO1)Cn1c2ccc(Br)cc2c2cc(Br)ccc21` (centres undefined), for which the inhibition was 64% (active).
The value for `CCN(CC(=O)NCCc1ccccc1)S(=O)(=O)c1ccccc1` was -6.19% (inactive); that for `CC(C)CNC(=O)COC(=O)c1ccccc1OCC(=O)Nc1ccc(Br)cc1` was 0.42% (inactive).
As for `CCOC(=O)c1cnc2[nH]c3ccccc3n2c1=O`, the figure is 0.2% (inactive); as for `Cc1cc(N2C(=O)C(=O)/C(=C(/O)c3ccc(Cl)cc3)C2c2cccc(Br)c2)no1` (centres undefined), -12.5% (inactive); as for `CC1(C)CC(N2CCN(C(c3ccccc3)c3ccccc3)CC2)=CC(=[N+]2CCCCC2)C1`, 30.8% (active).
Regarding `COc1ccccc1OCCNC(=O)c1cc([N+](=O)[O-])cc([N+](=O)[O-])c1`, the inhibition is 5.08% (inactive).
Consider `COC(=O)CSc1nccc(-c2cccs2)n1`, for which the inhibition was 57.9% (active).
In the case of `Cc1cc(C)c2nc(-c3ccco3)cc(C(=O)O)c2c1`, the inhibition is -9.96% (inactive).
Take `COc1cc(C(=O)NCc2ccc3c(c2)cc(C)n3C)cc(OC)c1OC`: the inhibition was 1.37% (inactive).
For `O=[N+]([O-])c1ccc(N=Cc2c(O)ccc3ccccc23)cc1`, the inhibition is 64.5% (active).
The value for `C=CCN1C=C2C(=O)C(C)(OC(=O)CCc3ccccc3)C(=O)C=C2C=C1c1ccc(C#N)cc1` (centres undefined) was -11.9% (inactive).
On to `COc1ccc(C(=O)O/N=C(\N)Cc2ccc(Cl)cc2Cl)cc1OC`, for which the inhibition is -5.94% (inactive).
For the molecule `CN1/C(=C\C=C2\N=C(c3ccc(F)cc3)OC2=O)C(C)(C)c2ccccc21`, the inhibition is 149% (active).
With `CCC(=O)Nc1cccc(NC(=O)CSc2nnc(-c3ccc(NS(C)(=O)=O)cc3)n2C)c1`, the inhibition is -16.1% (inactive).
As for `CCOc1cc(NC(=S)NCCCOC)c(OCC)cc1NC(=O)c1ccco1`, the figure is -10.9% (inactive); as for `CCOc1ccc2nc(C(=O)N3CCCC(C)C3)sc2c1` (centres undefined), -1.85% (inactive).
Consider `c1csc(-c2nnc(COc3ncnc4sccc34)o2)c1`, for which the inhibition is -9.61% (inactive).
The value for `CC(=O)c1c(C)[nH]c(C(=O)Nc2cc(S(=O)(=O)N(C)C)ccc2C)c1C` was -11.1% (inactive); that for `COCCN1C=C2C(=O)C(C)(OC(=O)C3CCCC3)C(=O)C=C2C=C1c1ccsc1` (centres undefined) was 0.87% (inactive).
As for `CC1Cc2ccccc2N1C(=O)CSc1nc2ccccc2o1` (centres undefined), the inhibition was -13.1% (inactive).
As for `COc1ccc(/C=C/C(=O)OCC(=O)NCc2cccs2)cc1OC`, the figure is -9.49% (inactive).
For `Cn1c(SCC(=O)Nc2cccc(O)c2)nnc1-c1ccc(S(=O)(=O)N2CCOCC2)cc1`, the inhibition was 36.6% (active).
Regarding `COc1cc(N2CCCC2)c(OC)cc1/C=C(/C#N)c1cccc(Br)c1`, the inhibition is 41.6% (active).
As for `CCNc1ccc(C(=O)OCC(=O)N2c3ccccc3NC(=O)C2(C)C)cc1[N+](=O)[O-]`, the figure is -6.42% (inactive); as for `CCOC(=O)N1CCC(NC(=O)C(NS(=O)(=O)c2ccc3c(c2)CCN3C(=O)CC)C(C)C)CC1` (centres undefined), 2.67% (inactive); as for `Cc1ccc(-c2nn(-c3cccc(F)c3)cc2CNCCc2ccncc2)o1`, -21.2% (inactive).
In the case of `NC(N)=N/N=C/c1ccc(Cl)c([N+](=O)[O-])c1`, the inhibition is 3.52% (inactive).
The value for `CC(C)N(C(=O)Cn1cc(SCC(=O)N2CCCC2)c2ccccc21)C(C)C` was -1.84% (inactive); that for `COC(C[C@@H](O)[C@H](C)[C@H](O)COCc1ccccc1)OC` was -7.85% (inactive).
`O=c1[nH]c(=S)[nH]c2[nH]c(=S)[nH]c12`: the inhibition is 32.1% (active).
As for `COc1cccc(-n2c(SCC(=O)c3c[nH]c4ccccc34)nc3ccccc3c2=O)c1`, the figure is -14.5% (inactive); as for `COC(=O)c1sc(NC(=S)NC(=O)c2ccc(C)cc2)nc1C`, -24.1% (inactive).
The value for `COCCN1C(=O)N[C@@H](CCc2ccccc2)[C@H](C(C)=O)[C@H]1C` was -14.3% (inactive); that for `Oc1oc(-c2ccccc2Br)nc1/C=N/c1ccccn1` was -6.08% (inactive); that for `COc1ccc(NC(=S)SC)cc1OC` was -0.91% (inactive).
Take `CC1CN(S(=O)(=O)c2ccc(C(=O)Nc3sccc3C(N)=O)cc2)CC(C)O1` (centres undefined): the inhibition is -4.8% (inactive).
As for `N#C/C(=C/c1ccc(N2CCCCC2)o1)C(=O)NCCc1c[nH]c2ccccc12`, the figure is 41.9% (active); as for `CCOC(=O)C1(O)CC(C)=NN1C(=O)c1cccc(Br)c1` (centres undefined), -4.11% (inactive); as for `CC1CC(NC(=O)/C(C#N)=C/c2ccc[nH]2)CC(C)(C)C1` (centres undefined), -2.3% (inactive).
With `COc1ccc2[nH]c3ccc(OC)cc3c2c1`, the inhibition was -9.23% (inactive).
`S=c1[nH]nc(Nc2ccccc2)s1`: the inhibition is 6.03% (inactive).
For the molecule `CCOC(=O)C1CCN(C(=O)c2oc3ccc(S(=O)(=O)N4CCCCCC4)cc3c2C)CC1`, the inhibition is -9.11% (inactive).
The value for `COc1cc(C(F)(F)F)nc2c(Br)c(C(C)(C)C)nn12` was 7.7% (inactive).
The value for `O=[N+]([O-])c1cccc(-c2nnc3c4ccccc4c4ccccc4n23)c1` was -1.55% (inactive).
As for `Cc1nc2nc(C)c(CCC(=O)N3CCN(c4ccccc4)CC3)c(C)n2n1`, the figure is 37.8% (active).

The values above are taken from PubChem BioAssay AID1274 (Emory University Molecular Libraries Screening Center, 2008).
